# Screens (PubChem)
# HEK cytotox = Cytotoxic Profiling in HEK 293 Cell Line of Diverse Libraries Using Quantitative High-Throughput Screening. Potency, µM (top dose mostly 115 µM), inactives show top-dose activity change, negative = cytotoxicity, actives largely listed as inhibitors. hit rate 6.6% among 94,000. HEK 293 viability, ATP luminescence (CellTiter-Glo), 48-72 h; further: nearly all actives have a fitted effect of over 60% in size
#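 250 HEK 293 cells/well; compound by pintool; incubated 48 or 72 hr at 37 degree Celsius; CellTiter-Glo added, 10 min RT, luminescence imaged.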
# hNpr1 antagonist = Natriuretic polypeptide receptor (hNpr1) antagonism - Primary qHTS | HEK293 hNpr1 GloSensor cGMP, ANP-stimulated luminescence | Atrial natriuretic peptide receptor 1 (Homo sapiens), P16066 | Potency, µM (top dose mostly 46.3 µM), without a hit: top-dose activity change, negative = inhibition, actives largely listed as inhibitors | AID 1347048, 2019 | hit rate 1.6% among 76,000; calls by dose curve; further: nearly all actives have a fitted effect of over 60% in size
#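 HEK293 cells stably expressing human Npr1 and cGMP GloSensor pGS-40F, loaded 2 h with 2% GloSensor reagent, given compound 30 min at room temperature. Luminescence read before and 20 min after 0.1 nM hNppA.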
# NIH3T3 tox = Cytotoxic Profiling in NIH 3T3 Cell Line of Diverse Libraries Using Quantitative High-Throughput Screening; Potency, µM (highest dose often 96.7 µM), inactives show at the top dose activity change, negative = cytotoxicity, most hits filed as inhibitors; AID 1345082, 2018; hit rate 4.3% among 94,000; NIH 3T3 viability, CellTiter-Glo ATP luminescence, 48-72 h; further: nearly all actives have a fitted effect of over 55% in size
#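 Mouse fibroblast NIH 3T3 cells, 400 per well, received compound via pintool and were incubated for 48 or 72 hr prior to CellTiter-Glo ATP luminescence measurement.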
# Luciferase inh = Firefly luciferase inhibition profiling of diverse chemical library using quantitative high-throughput screening. purified P. pyralis luciferase, luminescence, biochemical. hit rate 2.5% among 76,000. Potency, µM (top dose mostly 115 µM), most hits filed as inhibitors. Luciferin 4-monooxygenase (Photinus pyralis), P08659. AID 1347043, 2019; further: nearly all actives have a fitted effect of over 65% in size
# Target sequence (P08659 whole entry, looked up): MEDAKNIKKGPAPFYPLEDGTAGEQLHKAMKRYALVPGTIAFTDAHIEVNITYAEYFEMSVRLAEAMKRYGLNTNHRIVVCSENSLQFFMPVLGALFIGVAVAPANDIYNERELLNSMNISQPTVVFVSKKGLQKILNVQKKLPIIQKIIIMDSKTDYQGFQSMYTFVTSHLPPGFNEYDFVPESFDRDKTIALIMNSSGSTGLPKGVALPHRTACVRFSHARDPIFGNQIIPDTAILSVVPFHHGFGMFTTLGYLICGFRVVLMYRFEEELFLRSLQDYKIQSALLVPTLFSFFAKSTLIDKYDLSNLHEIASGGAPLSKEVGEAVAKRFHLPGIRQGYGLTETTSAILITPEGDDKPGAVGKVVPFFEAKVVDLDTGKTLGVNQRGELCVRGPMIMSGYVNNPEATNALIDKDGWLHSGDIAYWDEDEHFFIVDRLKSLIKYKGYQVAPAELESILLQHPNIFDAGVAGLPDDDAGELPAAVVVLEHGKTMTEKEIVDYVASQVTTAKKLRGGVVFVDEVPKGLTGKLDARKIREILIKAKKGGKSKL
#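 Purified 10nM P. pyralis luciferase with 10uM D-luciferin and 10uM ATP in 50mM Tris acetate pH 7.5, 10mM Mg acetate, 0.01% Tween-20, 0.05% BSA. qHTS titration; luminescence read by CCD imager.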
# GPT2 inhibitor = Primary qHTS assay for inhibitors of Glutamate pyruvate transaminase 2 (GPT2); AID 1671188, 2021; Alanine aminotransferase 2 (Homo sapiens), Q8TD30; hit rate 0.25% among 100,000; Recombinant GPT2, coupled pyruvate oxidase/HRP Amplex Red fluorescence; Potency, µM (titrated, usually from 57.7 µM), for the others: top-dose activity change, negative = inhibition, most hits filed as inhibitors; further: nearly all actives have a fitted effect of over 60% in size
#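 GPT2 10ng/uL, a-KG 250uM, L-Ala 2mM, HEPES pH7.5 + 0.0001% Tween; 30 min RT. Then Amplex mix (PO/HRP/ThPP), 30 min RT dark, fluorescence. AOA 50uM used as positive control.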
# * hit, by the source's call; i = inactive; ? = inconclusive; / = not tested or not shown; ! = a repeat was not active; [ ] = another dose, or the depositor's remark. A selection: hits, their analogues and other compounds. The true share with any hit is near 10%. Unless noted, the call rests on the fitted dose curve; in most records, active means well fitted curve in the direction sought with a large enough effect; inconclusive means small, poorly fitted or top-dose-only effect, or another doubt; inactive means no such curve, though single readings can be large; an effect the other way counts as inactive or inconclusive. On the % scale 0 is the no-effect control and ±100 the full control effect; potency means the concentration at half of the fitted maximal effect.
SMILES,HEK cytotox,hNpr1 antagonist,NIH3T3 tox,Luciferase inh,GPT2 inhibitor
c1ccc(-c2ccccc2Nc2cnc3ccc(N4CCOCC4)nn23)cc1,89.1µM*,-26.5%[70.6 µM],?,i,-4.8%[88.5 µM]
COc1ccc(C(=O)NC2CCN(Cc3ccc(-c4ccccc4OC)cc3)C2)cc1 (stereo not drawn),?,/,22.4µM*,/,i
COCCC1(N(C)C)CCN(C(=O)CC2CCCCC2)CC1,i,-1.5%,i,i,i
COc1cccc(-c2cccc(C(=O)N3CCN(C(=O)c4ccc(C)cc4)CC3)c2)c1,?,/,?,/,-7.6%
O=c1cc(-c2ccncc2)oc2c(-c3cccc(CO)c3)nccc12,-25.7%[172 µM],5.2%[70.6 µM],44.7µM*,i,i
CN(C)c1ccc(CN2CCC3(C2)C(=NC2CCCCC2)NC(=O)N3c2cc(F)cc(F)c2)cc1 (stereo not drawn),?,/,?,/,i
COc1ccc(NC(=O)Cn2ccn3nc4c(c3c2=O)CCCCC4)cc1Cl,?,21.1%,-9.0%,i,i
N#Cc1ccc2nc([C@H]3CCN(Cc4ccc(F)c(F)c4)C3)[nH]c2c1,?,-19.8%[70.6 µM],31.6µM*,i,-8.6%[88.5 µM]
COc1ccc(Cn2c(=O)c(C(=O)N3CCN(C(=O)N(C)C)CC3)nc3cccnc32)cc1,i,/,1.9%,/,3.6%
Cc1ccc2nc([C@H]3CCN(C(=O)C4CC4)C3)[nH]c2c1,-13.5%[230 µM],-0.4%[70.6 µM],-26.9%[174 µM],i,-3.0%[88.5 µM]
CNC(=O)N1CCC(C2CCN(S(=O)(=O)c3cccc(C#N)c3)C2)CC1 (stereo not drawn),1.4%,3.2%,?,i,?
O=C(Nc1nccs1)c1ccc2c(c1)OCCN(c1ccccc1)C2,-25.7%[172 µM],-17.6%[70.6 µM],?,?,-17.6%[88.5 µM]
COc1cccc(C(=O)N(C)Cc2ccc(-c3ccccc3)cc2)c1,70.8µM*,5.8%[70.6 µM],?,i,-2.1%[88.5 µM]
CCOc1ccccc1C(=O)NC1CCN(c2cc(-c3ccc(OC)cc3)[nH]n2)C1 (stereo not drawn),?,-19.0%,35.5µM*,i,-7.9%
CCCN(C)c1nccnc1OC1CCN(C(=O)CC(C)C)C1 (stereo not drawn),?,-11.3%,-26.9%,17.8µM*,i
CCc1ccc(N2CC(c3noc(-c4ccc(OC)nc4OC)n3)CC2=O)cc1 (stereo not drawn),44.7µM*,-19.7%,?,i,0.5%
Cn1ccc(C(=O)N2CC(CNC(=O)Nc3ccccc3)C3(C2)CN(c2ccccc2)C3)n1 (stereo not drawn),-10.8%,-4.3%,?,i,-7.1%
c1cc2nnc(C3CCC3)n2nc1N1CCOCC1,?,2.4%,?,i,i
CCS(=O)(=O)Nc1ccc(C2(C(=O)Nc3cccc(F)c3C)CCCCC2)cc1,39.8µM*,-7.8%,?,i,-48.1%
Cc1noc(C)c1Cc1ccc(C(=O)N2CCC(OCCOc3ccccc3)CC2)o1,39.8µM*,/,?,/,-2.1%
COc1cc(C(=O)OC[C@@]2(O)CO[C@@H](O[C@H]3[C@H](Oc4ccc(C(=O)O)cc4OC)O[C@H](CO)[C@@H](O)[C@@H]3O)[C@@H]2O)ccc1O,/,/,/,/,i
Cc1ccccc1-c1noc(-c2nc(-c3ccncc3)no2)n1,-5.7%,-0.9%,2.9%,i,-4.4%
CNC(=O)c1cc(C2CC2)nc2onc(C3CCN(C(=O)c4ccccc4F)CC3)c12,?,/,-32.3%,/,/
O=C(NCCc1ccccc1F)c1ccc2nc(-c3cccnc3)oc2c1,4.7%,/,-12.9%,/,2.2%
O=C(c1ccc(-c2ccccc2)cc1)N1C[C@@H]2C[C@H](C1)c1ccc(NS(=O)(=O)c3cccc(F)c3)c(=O)n1C2,50.1µM*,-5.8%,?,?,i
SMILES,HEK cytotox,hNpr1 antagonist,NIH3T3 tox,Luciferase inh,GPT2 inhibitor
COc1ccccc1-c1nnc([C@H]2CCN(Cc3ccccn3)C2)o1,?,-4.5%[70.6 µM],35.5µM*,i,-10.2%[88.5 µM]
CCN1c2cc(C(=O)Nc3ccc(F)cc3)ccc2C(=O)N2CCCCCC21 (stereo not drawn),?,1.7%,?,i,-5.6%
CCCC(=O)N1Cc2ccccc2CC2(CCCN(Cc3ccccc3)C2)C1 (stereo not drawn),?,/,?,/,-26.0%
CC1=C[C@@H](CNCc2ccco2)[C@H](C(C)C)C[C@H]1Cc1nnc(-c2ccccc2F)o1,79.4µM*,-21.1%[70.6 µM],?,i,-0.4%[88.5 µM]
O=C(c1cccs1)N1CCC2(CC1)N=C(c1cccc(Br)c1)NO2,?,-2.5%,-24.1%,i,i
O=C(C[C@H]1NC(=O)c2ccccc2NC1=O)Nc1nc(-c2cccnc2)cs1,44.7µM*,-1.2%,?,i,i
COc1ccc(-c2ccccc2NC(=O)C2CCCN(Cc3c(O)cccc3OC)C2)cc1 (stereo not drawn),20µM*,?,?,i,-2.1%
Cc1ncc2n1C(=O)N(C1CCN(Cc3ccccc3)CC1)C2,100µM*!,7.2%[70.6 µM],?,i,i
Cc1onc(-c2cnn(C)c2NCCc2ccccc2)c1C(=O)N1CCN(C)C(=O)C1,-1.5%[172 µM],2.6%[70.6 µM],?,i,2.3%[88.5 µM]
Cn1cc(CN2CC3(COCC(=O)N(Cc4cccc(OC(F)(F)F)c4)C3)C2)cn1,?,-16.4%[70.6 µM],-18.9%[138 µM],i,-3.5%[88.5 µM]
Cc1csc(CN(C)C(=O)CC(c2ccccc2)c2ccc3c(c2)OCO3)n1 (stereo not drawn),44.7µM*,-30.5%,-23.0%,31.6µM*,3.9%
COc1cccc(CNC(=O)CN2C(=O)NC(c3ccc(Cl)cc3)C3=C2COC3=O)c1OC (stereo not drawn),?,-1.5%,?,i,i
O=C1CC2(CCN(C(=O)c3ccc(Cl)cc3)CC2)Oc2cc(Cl)ccc21,?,/,?,/,i
O=C1[C@@H]2C[C@@H](CN2Cc2cnc3ccccc3c2)Oc2ccccc2N1CC1CC1,50.1µM*,-23.5%[70.6 µM],?,i,i
O=C(NCCc1ccccc1)c1ccc2nnc(C3CC3)n2c1,-7.5%[172 µM],/,?,/,i
O=C(Cc1c[nH]c2ncc(-c3cccnc3)cc12)NCCc1ccccn1,-3.9%[172 µM],-0.6%[70.6 µM],100µM*,i,-22.6%[88.5 µM]
COc1cc(CN2CCN(c3ncnc(C)c3C)CC2CCO)cc(OC)c1 (stereo not drawn),?,1.1%,-37.8%,i,0.3%[11.5 µM]
O=C1N(CCc2ccccc2)CCOC12CCN([S+](=O)([O-])c1cccnc1)CC2,-23.4%[172 µM],5.7%[70.6 µM],25.1µM*,i,-8.6%[88.5 µM]
Cc1cccc(CC(=O)N2CCCN(S(C)(=O)=O)c3ccccc32)c1,-16.5%,-0.6%,39.8µM*,i,1.7%
Cc1noc(C)c1-c1cc(-c2cccc(CO)c2)cn2cncc12,?,2.0%[70.6 µM],?,i,0.1%[88.5 µM]
